These results are taken from PubChem BioAssay (NCI).

Structures are written as SMILES. The panel holds about 83,000 compounds, 20% with a hit somewhere; the sample as a whole holds those more often.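 Values shown are percent growth following 48 h exposure of cells in 96-well plates to a single concentration of compound; below 10 was considered active.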 Values without a mark were called inactive. The source made the active and inactive calls.

What all share (assay): NCI-60 one-dose screen, 48 h (100 = growth as untreated, 0 = no growth, -100 = all killed)
Holding throughout (conditions): 10 µM unless noted

Assay [1] has as its system NCI-H23 lung.
Assay [2] deals with NCI-H226 lung.
Assay [3] has as its system NCI-H322M lung.
The subject of assay [4] is HOP-62 NSCLC.
For assay [5], the system named is NCI-H460 lung.
For assay [6], the system named is HOP-92 NSCLC.
Assay [7] relates to NCI-H522 lung.
Assay [8] deals with A549/ATCC NSCLC.
For assay [9], the system named is 786-0 renal.
In assay [10] the test system is COLO 205 colon.

As to `O=C1/C(=C/c2ccccc2Br)COc2ccc(O)cc21`, the growth in assay [1] is 92.5%; in assay [2], 100%; in assay [3], 93.8%; in assay [4], 88.9%; in assay [5], 95.3%; in assay [6], 104%. Moreover, the growth in assay [7] is 31.3%; in assay [8] it was 86.4%; in [9], 73%; in [10], 100%.
In the case of `CCc1ccccc1-n1c(-c2ccc(OC)cc2)cc(-c2ccc(OC)cc2)c(C#N)c1=O`, the growth in assay [1] is 73.8%; in assay [2] it was 95.9%; in [3], 82.2%; in assay [4], 67.5%; in [5], 85.5%; in assay [6], 5.54% (active). Also, the growth was 73.8% in assay [7], 100% in [8], 33.7% in assay [9] and 132% in assay [10].
As to `NC(=O)c1cc(I)ccc1NC(=O)/C=C/c1ccccc1`, the growth was 9.27% (active) in assay [1]; 56.8% in assay [2]; 33.8% in [3]; -35.5% (active) in [4]; 1.75% (active) in [5]; 0.535% (active) in [6]. The growth was -18.7% (active) in [7], 33.7% in assay [8], 26% in assay [9] and 15.3% in assay [10].
Consider `O=c1scc(-c2ccc(C(F)(F)F)cc2)s1`, for which the growth in [1] was 89%; in assay [2], 91%; in assay [3], 90.5%; in [4], 92.3%; in [5], 102%; in [6] it was 81%. Besides, the growth in assay [7] is 67.5%; in assay [8], 79.1%; in assay [9], 90.3%; in assay [10] it was 131%.
Consider `COC1=CC(c2ccc[nH]2)=N/C1=C\c1[nH]c(C)c(C)c1CCC(=O)OCc1ccccc1`, for which the growth in assay [1] is -9.49% (active); in assay [2], -2.19% (active); in assay [3], 54.5%; in [4], -3% (active); in assay [5] it was 18.6%; in [6], -27.8% (active). Also, the growth in [7] is -38.7% (active); in assay [8], 10.1%; in assay [9], -38.8% (active); in assay [10], -64.8% (active).
Regarding `Cc1sc2nc(NCCc3c[nH]c4ccc(Cl)cc34)[nH]c(=O)c2c1C`, the growth in assay [1] is 61.6%; in assay [2], 70.6%; in assay [3], 61.2%; in assay [4], 34.7%; in assay [5], 18.6%; in assay [6], 46%. In addition, the growth in assay [7] is -23.9% (active); in [8], 0.107% (active); in assay [9], 56.5%; in assay [10], 22.3%.
With `COc1cc2ncnc(Nc3ccc(S(=O)(=O)Nc4cc(C)on4)cc3)c2cc1OCCCN1CCN(c2ccc(F)cc2)CC1`, the growth was 105% in assay [1]; 98.1% in [2]; 99.6% in assay [3]; 92.2% in assay [4]; 102% in assay [5]; 125% in assay [6]. In addition, the growth is 91% in assay [7], 101% in assay [8], 110% in [9] and 105% in assay [10].
Take `O=C1NC(=C(Cl)Cl)/C(=N\S(=O)(=O)NCc2ccccc2)N1`: the growth in assay [1] was 104%; in [2], 99.2%; in [3], 99.3%; in assay [4], 102%; in assay [5], 110%; in [6], 107%. Moreover, the growth in assay [7] is 81.4%; in assay [8], 94.1%; in assay [9], 100%; in assay [10], 121%.
`CC(=O)N1N=C(c2ccc(Nc3nc(Nc4ccccc4)nc(Nc4ccccc4)n3)cc2)CC1c1cccc([N+](=O)[O-])c1` (stereo not given): the growth in assay [1] was 94.6%; in assay [2], 113%; in assay [3], 96.2%; in assay [4] it was 78.8%; in [5], 107%; in assay [6] it was 56.8%. Also, the growth is 104% in assay [7], 93.3% in assay [8], 89.9% in [9] and 88.1% in assay [10].
On to `C#Cc1c2c(c(OC)c3c1OCO3)[C@H]([C@H]1OC(=O)c3c1ccc(OC)c3OC)N(C)CC2`, for which the growth in assay [1] is 86%; in assay [2], 98%; in [3], 94%; in assay [4], 71.8%; in assay [5], 96%; in assay [6], 91.2%. Further, the growth is 60.3% in assay [7], 65.5% in assay [8], 95.4% in assay [9] and 79.7% in assay [10].
Consider `COc1ccc(-c2nn(-c3cccc(Cl)c3)cc2-c2cc(-c3ccc(Br)cc3)nc(N)n2)cc1`, for which the growth in [1] is 87.3%; in assay [2], 86%; in [3] it was 80.4%; in assay [4], 88%; in assay [5] it was 93.9%; in assay [6], 91%. Moreover, the growth was 68.3% in assay [7], 81.2% in [8], 88.1% in assay [9] and 102% in [10].
For `N#CSc1c[nH]c2cccc(/C=C/C(=O)/C=C(/C=C/c3cccc4[nH]cc(SC#N)c34)OB(F)F)c12`, the growth in assay [1] was -45.4% (active); in assay [2], -75.9% (active); in assay [3] it was 53.7%; in [4] it was -26.1% (active); in assay [5], 4.16% (active); in assay [6], -62.1% (active). Besides, the growth in assay [7] was -65.2% (active); in [8] it was -8.65% (active); in assay [9], -51.6% (active); in assay [10], -60% (active).
Regarding `NS(=O)(=O)c1ccc(N=Nc2c(O)n(Cc3ccccc3)c3ccc(Cl)cc23)cc1`, the growth in assay [1] was 91.2%; in assay [2], 34.1%; in assay [3], 84%; in [4], 64.3%; in [5], 64.9%; in assay [6], 97.8%. In addition, the growth is 69.1% in assay [7], 82.9% in assay [8], 48% in assay [9] and 94.3% in assay [10].
